Targets with a hit are over-represented here; the source holds about 7,900 in all. About 0.6% of all pairs of compound and target were hits.
Legend:
Experiment in all cases: log2 fold change, soluble protein after heating vs DMSO (PISA); higher = thermal stabilisation; K562 cells, 10 uM, 30 min; active = over 0.2 and 3.5 SD of the protein, either way, in both replicates (recomputed)
[1] = compound: NC(=O)Nc1cc(-c2cccc(F)c2)sc1C(=O)N[C@H]1CCCNC1
Summary of the method: (§1)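 Values are thermal stability changes relative to control samples and are taken from duplicates. They are stated as log2 fold changes. Before quantification by TMTpro 16plex LC-MS/MS with equalised channel sums, K562 cells at 2×10^6 cells/mL were treated with 10 μM compound for 30 min, heated in aliquots for 3 min across 48°C-58°C, pooled, extracted in PBS with 0.5% NP-40 at 4°C, and centrifuged at 21,000xg for 90 min to give the soluble supernatant.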

[2] = compound: NC(=O)c1cnc(N[C@@H]2CCCC[C@@H]2N)nc1Nc1cccc(-n2nccn2)c1
Summary of the method: as §1

[3] = compound: NC1(c2ccc(-c3nc4ccn5c(=O)[nH]nc5c4cc3-c3ccccc3)cc2)CCC1
Summary of the method: as §1

[4] = compound: NCC(=O)Nc1ccc(-n2nc(C(F)(F)F)cc2-c2ccc3c(ccc4ccccc43)c2)cc1
Summary of the method: as §1

[5] = compound: Nc1ccccc1NC(=O)c1ccc(CNC(=O)OCc2cccnc2)cc1 [entinostat]
Summary of the method: as §1

[6] = compound: O=C(CCCCCCC(=O)Nc1ccccc1)NO [vorinostat]
Summary of the method: as §1

[7] = compound: O=C(CCCCCCNC(=O)c1cnc(N(c2ccccc2)c2ccccc2Cl)nc1)NO [citarinostat]
Summary of the method: as §1

[8] = compound: O=C(O)c1ccc2c(c1)nc(Nc1cccc(Cl)c1)c1ccncc12 [silmitasertib]
Summary of the method: as §1

[9] = compound: O=C1NC(=O)C(c2cnc3ccccn23)=C1c1cn2c3c(cc(F)cc13)CN(C(=O)N1CCCCC1)CC2
Summary of the method: as §1

[10] = compound: c1cc(OCCN2CCCCC2)cc(-c2n[nH]c3ccc(-c4nnc[nH]4)cc23)c1
Summary of the method: as §1

[11] = compound: c1cn2cc(-c3ccc4cn[nH]c4c3)nc(Nc3ccc(N4CCOCC4)cc3)c2n1 [entospletinib]
Summary of the method: as §1

Measured: log2 fold change

MFF (UniProt Q9GZY8)
inactive: [1] -0.098 | [3] -0.125 | [4] -0.102 | [5] -0.015 | [6] 0.006 | [7] -0.007 | [8] 0.04 | [9] -0.06 | [10] -0.135 | [11] -0.029
active: [2] -0.224

MED1 (UniProt Q15648)
inactive: [1] 0.027 | [2] -0.064 | [3] 0.002 | [4] -0.113 | [5] -0.018 | [6] 0.05 | [7] -0.001 | [8] -0.002 | [9] 0.063 | [10] -0.124 | [11] 0.019

KHDC4 (UniProt Q7Z7F0)
inactive: [1] -0.017 | [2] -0.003 | [3] -0.078 | [4] -0.034 | [5] 0.009 | [6] 0.028 | [7] 0.08 | [8] 0.01 | [9] -0.155 | [10] -0.052 | [11] -0.051

LUC7L3 (UniProt O95232)
inactive: [1] -0.203 | [2] -0.017 | [3] 0.058 | [4] -0.076 | [5] -0.051 | [6] -0.008 | [7] 0.083 | [8] -0.156 | [9] 0.086 | [10] -0.086 | [11] -0.005

MAIP1 (UniProt Q8WWC4)
UniProt Q8WWC4, sequence (Q8WWC4 whole entry, looked up): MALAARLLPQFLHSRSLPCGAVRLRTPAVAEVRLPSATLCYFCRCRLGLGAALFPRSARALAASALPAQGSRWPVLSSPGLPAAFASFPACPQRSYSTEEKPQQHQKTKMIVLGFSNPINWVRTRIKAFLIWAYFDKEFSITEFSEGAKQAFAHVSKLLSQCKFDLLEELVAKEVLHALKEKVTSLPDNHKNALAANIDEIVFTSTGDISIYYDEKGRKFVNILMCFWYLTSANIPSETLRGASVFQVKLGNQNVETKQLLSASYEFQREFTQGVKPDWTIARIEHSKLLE
inactive: [1] -0.061 | [2] -0.06 | [3] -0.129 | [4] -0.009 | [5] -0.015 | [6] 0.017 | [7] 0.076 | [8] -0.012 | [9] -0.085 | [10] -0.012 | [11] -0.003

MAP4K5 (UniProt Q9Y4K4)
inactive: [1] 0.217 | [2] 0 | [3] -0.002 | [4] -0.097 | [5] -0.012 | [6] 0.074 | [7] 0.02 | [8] -0.09 | [9] 0.073 | [10] 0.026 | [11] -0.065

IGF2R (UniProt P11717)
inactive: [1] -0.032 | [2] 0.03 | [4] 0.006 | [5] -0.008 | [6] 0 | [7] 0.07 | [8] 0.021 | [9] -0.063 | [10] -0.184 | [11] -0.004
active: [3] -0.546

ILF2 (UniProt Q12905)
UniProt Q12905, sequence (Q12905 whole entry, looked up): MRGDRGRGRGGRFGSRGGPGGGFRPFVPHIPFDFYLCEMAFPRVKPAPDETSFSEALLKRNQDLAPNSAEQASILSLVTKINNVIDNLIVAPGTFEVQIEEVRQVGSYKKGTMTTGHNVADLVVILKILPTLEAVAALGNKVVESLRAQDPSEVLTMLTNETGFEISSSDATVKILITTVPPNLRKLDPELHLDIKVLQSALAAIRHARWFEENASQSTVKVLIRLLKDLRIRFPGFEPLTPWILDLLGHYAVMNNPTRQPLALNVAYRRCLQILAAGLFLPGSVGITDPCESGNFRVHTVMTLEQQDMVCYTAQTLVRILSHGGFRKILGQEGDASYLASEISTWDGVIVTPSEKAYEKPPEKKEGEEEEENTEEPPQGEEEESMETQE
inactive: [1] -0.02 | [2] 0.024 | [3] 0.121 | [4] 0.109 | [5] -0.049 | [6] -0.059 | [7] -0.037 | [8] 0.13 | [9] 0.378 | [10] -0.18 | [11] -0.103

KPNB1 (UniProt Q14974)
UniProt Q14974, sequence (Q14974 whole entry, looked up): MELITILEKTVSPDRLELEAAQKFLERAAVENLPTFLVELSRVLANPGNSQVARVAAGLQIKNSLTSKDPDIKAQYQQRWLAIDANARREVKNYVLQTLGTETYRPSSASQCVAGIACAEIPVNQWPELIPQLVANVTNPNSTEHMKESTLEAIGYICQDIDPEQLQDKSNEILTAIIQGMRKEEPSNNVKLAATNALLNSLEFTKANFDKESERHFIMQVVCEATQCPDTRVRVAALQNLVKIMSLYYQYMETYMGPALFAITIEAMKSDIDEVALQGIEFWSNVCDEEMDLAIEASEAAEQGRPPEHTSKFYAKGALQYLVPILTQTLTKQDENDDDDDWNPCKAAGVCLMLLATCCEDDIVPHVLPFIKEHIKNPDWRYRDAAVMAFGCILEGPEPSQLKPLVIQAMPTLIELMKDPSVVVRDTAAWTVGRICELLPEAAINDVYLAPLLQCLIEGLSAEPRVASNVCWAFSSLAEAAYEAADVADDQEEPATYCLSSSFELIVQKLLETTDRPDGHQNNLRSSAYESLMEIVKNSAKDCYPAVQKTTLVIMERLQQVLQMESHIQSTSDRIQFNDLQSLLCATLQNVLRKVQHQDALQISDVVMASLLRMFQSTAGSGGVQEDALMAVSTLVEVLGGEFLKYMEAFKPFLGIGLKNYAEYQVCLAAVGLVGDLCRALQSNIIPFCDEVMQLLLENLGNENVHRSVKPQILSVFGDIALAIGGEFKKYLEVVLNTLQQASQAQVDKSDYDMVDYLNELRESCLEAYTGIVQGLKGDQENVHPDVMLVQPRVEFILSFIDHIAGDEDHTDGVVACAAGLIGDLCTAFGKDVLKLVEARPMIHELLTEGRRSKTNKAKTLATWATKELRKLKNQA
inactive: [1] 0.025 | [2] -0.087 | [3] -0.073 | [4] -0.037 | [5] 0.055 | [6] 0.038 | [7] 0.097 | [8] 0.099 | [9] 0.068 | [10] -0.059 | [11] 0.078

MAPKAPK5 (UniProt Q8IW41)
inactive: [2] 0.029 | [3] -0.051 | [4] -0.009 | [5] 0.027 | [6] 0.053 | [7] -0.003 | [8] -0.044 | [9] -0.078 | [10] 0.213 | [11] -0.03
active: [1] 0.382

KIF1B isoform 4 (UniProt O60333)
inactive: [1] 0.043 | [2] -0.059 | [3] -0.16 | [4] -0.03 | [5] 0.011 | [6] 0.063 | [7] 0.054 | [8] 0.009 | [9] -0.037 | [10] -0.062 | [11] -0.013

METTL18 (UniProt O95568)
UniProt O95568, sequence (O95568 whole entry, looked up): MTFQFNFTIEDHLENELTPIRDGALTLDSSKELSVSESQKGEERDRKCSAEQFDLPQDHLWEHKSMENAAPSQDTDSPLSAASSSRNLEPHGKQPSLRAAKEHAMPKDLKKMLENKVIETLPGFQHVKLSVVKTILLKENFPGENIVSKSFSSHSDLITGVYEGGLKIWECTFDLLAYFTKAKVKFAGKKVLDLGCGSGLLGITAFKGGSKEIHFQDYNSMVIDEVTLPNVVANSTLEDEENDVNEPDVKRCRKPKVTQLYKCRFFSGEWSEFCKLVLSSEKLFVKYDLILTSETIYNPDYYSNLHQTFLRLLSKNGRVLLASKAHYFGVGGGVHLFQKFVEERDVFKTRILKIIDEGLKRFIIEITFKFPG
inactive: [1] -0.028 | [2] 0.008 | [3] -0.034 | [4] 0.023 | [5] -0.02 | [6] 0.041 | [7] -0.046 | [8] 0.03 | [9] 0 | [10] -0.016 | [11] 0.072

LYPLA2 (UniProt O95372)
inactive: [1] 0.02 | [2] 0.043 | [3] -0.031 | [4] 0.09 | [5] 0.114 | [6] -0.065 | [7] 0.018 | [8] -0.048 | [9] 0 | [10] 0.036 | [11] 0.053

KDM5D isoform 3 (UniProt Q9BY66)
UniProt Q9BY66, sequence (Q9BY66 whole entry, looked up): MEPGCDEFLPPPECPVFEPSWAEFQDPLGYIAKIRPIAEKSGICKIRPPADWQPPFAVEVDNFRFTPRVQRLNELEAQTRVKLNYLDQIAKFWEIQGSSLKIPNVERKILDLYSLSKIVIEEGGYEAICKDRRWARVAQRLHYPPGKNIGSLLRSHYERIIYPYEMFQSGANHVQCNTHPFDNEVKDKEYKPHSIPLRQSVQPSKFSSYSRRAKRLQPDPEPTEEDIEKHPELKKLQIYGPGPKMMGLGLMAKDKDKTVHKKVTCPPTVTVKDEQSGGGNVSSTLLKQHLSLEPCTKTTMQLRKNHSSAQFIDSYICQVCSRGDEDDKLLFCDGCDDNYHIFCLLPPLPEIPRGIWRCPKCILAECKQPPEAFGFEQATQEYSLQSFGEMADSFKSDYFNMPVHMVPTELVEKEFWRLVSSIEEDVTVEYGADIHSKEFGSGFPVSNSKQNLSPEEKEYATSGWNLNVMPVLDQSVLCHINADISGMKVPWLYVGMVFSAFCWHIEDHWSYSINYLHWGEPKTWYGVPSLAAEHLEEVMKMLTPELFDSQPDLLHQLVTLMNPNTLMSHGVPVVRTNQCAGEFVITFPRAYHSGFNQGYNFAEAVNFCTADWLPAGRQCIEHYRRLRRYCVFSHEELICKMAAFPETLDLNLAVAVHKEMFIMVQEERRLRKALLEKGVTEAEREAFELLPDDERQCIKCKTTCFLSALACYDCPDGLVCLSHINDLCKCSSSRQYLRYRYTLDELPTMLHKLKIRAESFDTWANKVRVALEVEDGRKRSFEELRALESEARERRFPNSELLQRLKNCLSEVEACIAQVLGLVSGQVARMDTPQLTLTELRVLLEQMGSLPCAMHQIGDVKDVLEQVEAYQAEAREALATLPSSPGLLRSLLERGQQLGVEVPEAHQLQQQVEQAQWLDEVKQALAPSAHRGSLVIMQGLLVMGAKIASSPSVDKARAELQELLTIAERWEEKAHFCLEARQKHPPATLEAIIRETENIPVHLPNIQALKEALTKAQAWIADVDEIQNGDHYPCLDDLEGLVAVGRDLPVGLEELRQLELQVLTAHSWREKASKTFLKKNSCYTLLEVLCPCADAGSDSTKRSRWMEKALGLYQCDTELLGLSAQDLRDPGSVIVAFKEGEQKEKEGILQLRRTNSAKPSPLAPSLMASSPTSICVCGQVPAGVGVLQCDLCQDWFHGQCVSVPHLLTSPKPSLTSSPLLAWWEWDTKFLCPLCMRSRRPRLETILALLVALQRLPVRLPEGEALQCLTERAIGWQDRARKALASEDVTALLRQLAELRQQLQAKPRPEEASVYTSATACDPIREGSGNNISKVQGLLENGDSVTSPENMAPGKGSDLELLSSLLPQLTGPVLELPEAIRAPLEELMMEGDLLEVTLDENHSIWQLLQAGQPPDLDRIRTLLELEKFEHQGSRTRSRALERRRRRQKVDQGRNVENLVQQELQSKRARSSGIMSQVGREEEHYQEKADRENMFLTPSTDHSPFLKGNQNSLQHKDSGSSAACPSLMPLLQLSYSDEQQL
inactive: [1] -0.038 | [2] -0.012 | [3] -0.134 | [4] -0.025 | [5] 0.135 | [6] 0.006 | [7] 0.198 | [8] 0.176 | [9] 0 | [10] -0.096 | [11] -0.056

MICU1 isoform 3 (UniProt Q9BPX6)
inactive: [1] -0.048 | [2] -0.022 | [3] -0.012 | [4] 0.039 | [5] 0.016 | [6] 0.017 | [7] 0.053 | [8] 0.117 | [9] 0.027 | [10] -0.085 | [11] 0.049

IRF3 (UniProt Q14653)
UniProt Q14653, sequence (Q14653 whole entry, looked up): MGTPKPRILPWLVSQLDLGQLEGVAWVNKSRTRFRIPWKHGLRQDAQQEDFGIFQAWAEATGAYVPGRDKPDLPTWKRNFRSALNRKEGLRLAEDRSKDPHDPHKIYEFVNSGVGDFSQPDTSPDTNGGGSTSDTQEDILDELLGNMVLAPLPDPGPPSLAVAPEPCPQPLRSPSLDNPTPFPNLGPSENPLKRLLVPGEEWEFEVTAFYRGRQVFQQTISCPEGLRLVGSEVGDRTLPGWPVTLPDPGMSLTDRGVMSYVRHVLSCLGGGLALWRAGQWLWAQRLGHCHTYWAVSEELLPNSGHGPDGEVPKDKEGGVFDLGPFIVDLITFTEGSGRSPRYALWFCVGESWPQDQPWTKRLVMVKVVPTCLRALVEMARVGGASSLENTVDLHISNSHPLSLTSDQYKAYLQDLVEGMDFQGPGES
active: [1] 0.221
inactive: [2] -0.021 | [3] -0.021 | [4] -0.022 | [5] -0.078 | [6] 0.06 | [7] 0.028 | [8] -0.044 | [9] -0.047 | [10] -0.028 | [11] -0.022

MDN1 (UniProt Q9NU22)
inactive: [1] -0.002 | [2] -0.087 | [3] -0.138 | [4] -0.058 | [5] 0.112 | [6] 0.098 | [7] 0.075 | [8] -0.037 | [9] -0.032 | [10] 0.082 | [11] -0.123

LRRFIP1 (UniProt Q32MZ4)
inactive: [1] -0.027 | [2] 0.015 | [3] 0.056 | [4] 0.024 | [5] -0.042 | [6] -0.079 | [7] -0.007 | [8] 0.049 | [9] 0.01 | [10] -0.013 | [11] 0.004

KEL (UniProt P23276)
inactive: [1] -0.004 | [2] 0.088 | [3] -0.215 | [4] 0.017 | [5] -0.022 | [6] 0.03 | [7] 0.019 | [8] 0.108 | [9] 0.115 | [10] -0.001 | [11] -0.023

KPNA4 (UniProt O00629)
inactive: [1] -0.06 | [2] -0.054 | [3] -0.072 | [4] -0.053 | [5] -0.01 | [6] 0.019 | [7] 0.051 | [8] 0.065 | [9] -0.017 | [10] -0.111 | [11] -0.058

MARCKS (UniProt P29966)
inactive: [1] -0.018 | [2] 0.108 | [3] 0.038 | [4] 0.07 | [5] -0.074 | [6] -0.159 | [7] 0.062 | [8] -0.021 | [9] 0.031 | [10] -0.08 | [11] 0.004

LMBRD2 (UniProt Q68DH5)
inactive: [1] 0.028 | [2] 0.044 | [3] 0.099 | [4] -0.025 | [5] -0.011 | [6] -0.015 | [7] 0.057 | [8] -0.049 | [9] -0.09 | [10] -0.005 | [11] 0.024

MAST4 (UniProt O15021)
inactive: [1] -0.217 | [2] -0.038 | [3] -0.298 | [4] -0.115 | [5] 0.085 | [6] 0.045 | [7] 0.135 | [8] -0.053 | [9] 0.051 | [10] -0.151 | [11] -0.052

LTO1 (UniProt Q8WV07)
UniProt Q8WV07, sequence (Q8WV07 whole entry, looked up): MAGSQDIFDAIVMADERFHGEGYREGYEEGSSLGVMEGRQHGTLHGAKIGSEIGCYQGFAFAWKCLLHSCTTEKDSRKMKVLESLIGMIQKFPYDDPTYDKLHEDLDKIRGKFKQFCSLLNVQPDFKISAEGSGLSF
inactive: [1] -0.077 | [2] 0.009 | [3] -0.011 | [4] 0.094 | [5] -0.097 | [6] 0.005 | [7] 0.044 | [8] 0.158 | [9] -0.015 | [10] -0.126 | [11] -0.047

IPO13 (UniProt O94829)
UniProt O94829, sequence (O94829 whole entry, looked up): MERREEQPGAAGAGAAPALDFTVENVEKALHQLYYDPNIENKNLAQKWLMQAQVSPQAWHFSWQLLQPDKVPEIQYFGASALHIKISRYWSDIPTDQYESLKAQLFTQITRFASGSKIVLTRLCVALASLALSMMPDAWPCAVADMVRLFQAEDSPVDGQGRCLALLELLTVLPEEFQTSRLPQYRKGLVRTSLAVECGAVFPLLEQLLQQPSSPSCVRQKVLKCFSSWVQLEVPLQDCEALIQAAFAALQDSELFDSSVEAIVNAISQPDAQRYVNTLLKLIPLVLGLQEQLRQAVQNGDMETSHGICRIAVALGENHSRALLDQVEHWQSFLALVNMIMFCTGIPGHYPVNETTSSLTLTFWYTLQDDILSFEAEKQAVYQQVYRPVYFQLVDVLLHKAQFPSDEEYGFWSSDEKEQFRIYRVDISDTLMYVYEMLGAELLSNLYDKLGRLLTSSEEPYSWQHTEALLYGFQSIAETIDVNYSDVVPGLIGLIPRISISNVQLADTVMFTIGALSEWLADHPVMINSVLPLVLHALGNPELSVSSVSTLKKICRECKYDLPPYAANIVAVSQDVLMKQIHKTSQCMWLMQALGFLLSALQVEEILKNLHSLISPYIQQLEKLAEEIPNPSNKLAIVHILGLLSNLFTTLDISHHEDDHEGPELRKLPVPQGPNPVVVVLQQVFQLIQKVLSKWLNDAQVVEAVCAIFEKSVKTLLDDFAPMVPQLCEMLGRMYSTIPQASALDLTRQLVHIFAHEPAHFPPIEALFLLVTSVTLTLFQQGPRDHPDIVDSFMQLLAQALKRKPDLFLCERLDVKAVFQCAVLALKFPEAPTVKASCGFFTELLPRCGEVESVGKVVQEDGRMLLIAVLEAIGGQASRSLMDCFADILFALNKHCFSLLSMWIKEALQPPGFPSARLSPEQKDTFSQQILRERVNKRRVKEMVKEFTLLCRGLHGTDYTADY
inactive: [1] 0.051 | [2] -0.101 | [3] -0.206 | [4] -0.112 | [5] 0.012 | [6] 0.138 | [7] 0.067 | [8] 0.081 | [9] -0.046 | [10] -0.175 | [11] 0.106

MAPK9 (UniProt P45984)
inactive: [1] -0.058 | [2] -0.023 | [3] -0.053 | [4] -0.022 | [5] -0.028 | [6] -0.058 | [7] -0.022 | [8] -0.012 | [9] -0.102 | [10] 0.187 | [11] -0.069

LGALS8 isoform 2 (UniProt O00214)
inactive: [1] -0.053 | [2] -0.096 | [3] 0.179 | [4] 0.055 | [5] 0.091 | [6] 0.078 | [7] 0.051 | [8] 0.147 | [9] 0.121 | [10] -0.129 | [11] 0.101

Source: the supplement of paper PMC10849652
